# From PubChem BioAssay
# This is one part of the list. The source made the active and inactive calls.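 How the source made its calls, unless noted: active means potentiation averaged over duplicate wells exceeding buffer-only control mean by more than 3 SD; inactive means the rest.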
# Assays:
# [1] = nonspecific voltage dye response without TRPC6 – cell-based, parental HEK293, counter-screen for TRPC6 modulator project, confirmation (AID 488924;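 active means membrane potential signal moves up or down beyond 5 SD from buffer-only wells, on both duplicate plates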); settings: parental HEK293, membrane potential dye fluorescence; at 10 µM
# [2] = membrane potential response modulators in host HEK293 cells – cell-based, second counter-screen, parental HEK293, membrane potential dye, counter-screen for TRPC6 modulator project, confirmation (AID 488926;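 active means membrane potential signal drops by more than 5 SD from the mean control signal, in both duplicate plates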); settings: parental HEK293, membrane potential dye fluorescence, at 10 µM, after compound, maximal acetylcholine stimulation; hits give high values
# [3] = system: Transient receptor potential cation channel subfamily C member 4 (mouse); test: off-target membrane potential effects via mouse TRPC4 – cell-based, HEK293 TRPC4/mu-opioid, membrane potential dye, selectivity assay for TRPC6 modulator project, confirmation (AID 488927;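 active means membrane potential signal moved up or down beyond 5 SD of buffer control wells, in both duplicate plates, actives on both sides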); settings: membrane potential fluorescence, at 10 µM
# [4] = system: TRPC4 (transient receptor potential cation channel C4), mouse; test: DAMGO-evoked mouse TRPC4 response blockade – cell-based, second screen, HEK293 TRPC4/mu-opioid, membrane potential dye, selectivity assay for TRPC6 modulator project, confirmation (AID 488928;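 active means drop in membrane potential signal beyond 5 SD of the control wells in both duplicate plates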;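 further: TRPC4 counter screen for TRPC6 hits run under conditions tuned for TRPC6 not TRPC4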); settings: membrane potential dye fluorescence, at 10 µM, stimulated with maximal-effect DAMGO; hits give high values
# [5] = biological target: Short transient receptor potential channel 6 (Mus musculus) (UniProt Q61143); test: blockers of TRPC6 cation channel activity – HEK293 cells, membrane potential dye, duplicate, confirmation (AID 488960;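 active means fluorescence ratio falls more than 5 SD below the full-stimulation control mean, in both duplicate runs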;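 on inhibition: integrated fluorescence ratio of peak minus minimum over baseline after agonist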); settings: ACh-evoked depolarization, at 10 µM; hits give high values
# Short transient receptor potential channel 6 (Mus musculus), sequence (Q61143 whole entry, looked up): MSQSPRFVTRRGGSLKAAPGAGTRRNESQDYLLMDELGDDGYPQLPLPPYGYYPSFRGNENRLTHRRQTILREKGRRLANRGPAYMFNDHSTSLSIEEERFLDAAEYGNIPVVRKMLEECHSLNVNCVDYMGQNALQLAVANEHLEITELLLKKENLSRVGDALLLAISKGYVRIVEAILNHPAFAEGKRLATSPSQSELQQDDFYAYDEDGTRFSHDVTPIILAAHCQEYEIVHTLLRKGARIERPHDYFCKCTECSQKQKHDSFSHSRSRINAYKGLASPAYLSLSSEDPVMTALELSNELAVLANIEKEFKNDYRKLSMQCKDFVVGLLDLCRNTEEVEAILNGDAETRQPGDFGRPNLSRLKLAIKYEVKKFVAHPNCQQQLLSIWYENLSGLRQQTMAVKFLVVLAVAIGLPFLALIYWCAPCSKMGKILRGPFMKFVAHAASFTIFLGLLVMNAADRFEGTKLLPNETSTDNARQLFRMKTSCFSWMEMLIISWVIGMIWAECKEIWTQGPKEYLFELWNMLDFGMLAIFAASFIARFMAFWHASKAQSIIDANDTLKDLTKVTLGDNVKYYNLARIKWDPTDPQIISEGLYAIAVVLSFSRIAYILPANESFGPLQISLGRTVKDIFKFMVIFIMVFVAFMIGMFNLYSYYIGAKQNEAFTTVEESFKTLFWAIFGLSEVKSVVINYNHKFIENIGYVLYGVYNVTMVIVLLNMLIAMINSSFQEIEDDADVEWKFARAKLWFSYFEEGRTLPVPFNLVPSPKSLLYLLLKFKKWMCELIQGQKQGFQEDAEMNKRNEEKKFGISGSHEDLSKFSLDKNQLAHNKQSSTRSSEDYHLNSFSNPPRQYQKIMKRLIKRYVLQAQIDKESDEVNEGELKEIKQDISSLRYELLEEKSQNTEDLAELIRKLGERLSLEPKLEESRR
# [6] = biological target: Short transient receptor potential channel 6 (Mus musculus) (UniProt Q61143); test: mouse TRPC6 channel activators, confirmation, HEK293 cells, membrane potential dye, duplicate (AID 488961;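 active means ratio signal rise beyond 5 SD above unstimulated control wells' mean, seen in both duplicate runs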); settings: HEK293-TRPC6 membrane potential dye fluorescence, FDSS, at 10 µM; hits give high values
# [7] = nonspecific flux increase, KCNQ1-free cells – parental CHO cells, counter-screen for KCNQ1 potentiator project (AID 493006;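 active means duplicate-averaged activation above buffer control mean plus 5 SD of those controls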;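 on activation: fluorescence ratio of max minus min over baseline after K+ and Tl+ depolarization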); settings: parental CHO-K1 cells, FluxOR thallium flux, at 10 µM; hits give high values
# [8] = biological target: Potassium voltage-gated channel subfamily KQT member 1 (Homo sapiens) (UniProt P51787); test: enhancement of KCNQ1 channel thallium flux – FluxOR thallium flux, CHO cells, duplicates, confirmation (AID 493007); settings: KCNQ1 cell line, FluxOR thallium flux fluorescence, at 10 µM; hits give high values, % of reference activator effect, buffer zero;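 on outcome: cells depolarized by a potassium plus thallium sulfate stimulus after compound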;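 on potentiation: 0% = buffer-only wells and 100% = R-L3 activator control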
# Potassium voltage-gated channel subfamily KQT member 1 (Homo sapiens), sequence (P51787 whole entry, looked up): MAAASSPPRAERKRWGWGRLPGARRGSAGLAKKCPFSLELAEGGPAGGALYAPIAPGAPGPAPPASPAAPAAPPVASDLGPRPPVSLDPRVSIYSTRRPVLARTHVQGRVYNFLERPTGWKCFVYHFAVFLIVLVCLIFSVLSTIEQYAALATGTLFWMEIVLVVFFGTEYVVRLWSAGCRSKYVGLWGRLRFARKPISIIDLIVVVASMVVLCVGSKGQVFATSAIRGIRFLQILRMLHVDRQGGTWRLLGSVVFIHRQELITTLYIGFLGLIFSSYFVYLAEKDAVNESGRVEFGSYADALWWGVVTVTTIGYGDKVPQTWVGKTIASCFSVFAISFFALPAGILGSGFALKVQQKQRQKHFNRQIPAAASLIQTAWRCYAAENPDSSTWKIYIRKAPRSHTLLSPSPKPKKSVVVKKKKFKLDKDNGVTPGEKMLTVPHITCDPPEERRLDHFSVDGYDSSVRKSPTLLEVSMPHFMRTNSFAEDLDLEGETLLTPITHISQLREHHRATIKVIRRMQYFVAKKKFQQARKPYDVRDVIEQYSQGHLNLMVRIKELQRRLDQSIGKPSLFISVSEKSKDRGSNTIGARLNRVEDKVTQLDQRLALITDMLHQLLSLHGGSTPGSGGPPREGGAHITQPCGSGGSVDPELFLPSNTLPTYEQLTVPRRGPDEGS
# [9] = biological target: Potassium voltage-gated channel subfamily KQT member 2 (Rattus norvegicus) (UniProt O88943); test: KCNQ2 thallium flux enhancement – KCNQ2-CHO-K1 cells, selectivity assay for KCNQ1 potentiator project (AID 493009;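 active means mean duplicate potentiation above the buffer control mean plus 5 SD of buffer wells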;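 further: assay conditions were tuned for KCNQ1 rather than KCNQ2 modulators; signal is max minus min fluorescence divided by baseline after thallium stimulus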); settings: FluxOR thallium flux fluorescence, at 10 µM; hits give high values, scaled: buffer 0, activator control 100
# Potassium voltage-gated channel subfamily KQT member 2 (Rattus norvegicus), sequence (O88943 whole entry, looked up): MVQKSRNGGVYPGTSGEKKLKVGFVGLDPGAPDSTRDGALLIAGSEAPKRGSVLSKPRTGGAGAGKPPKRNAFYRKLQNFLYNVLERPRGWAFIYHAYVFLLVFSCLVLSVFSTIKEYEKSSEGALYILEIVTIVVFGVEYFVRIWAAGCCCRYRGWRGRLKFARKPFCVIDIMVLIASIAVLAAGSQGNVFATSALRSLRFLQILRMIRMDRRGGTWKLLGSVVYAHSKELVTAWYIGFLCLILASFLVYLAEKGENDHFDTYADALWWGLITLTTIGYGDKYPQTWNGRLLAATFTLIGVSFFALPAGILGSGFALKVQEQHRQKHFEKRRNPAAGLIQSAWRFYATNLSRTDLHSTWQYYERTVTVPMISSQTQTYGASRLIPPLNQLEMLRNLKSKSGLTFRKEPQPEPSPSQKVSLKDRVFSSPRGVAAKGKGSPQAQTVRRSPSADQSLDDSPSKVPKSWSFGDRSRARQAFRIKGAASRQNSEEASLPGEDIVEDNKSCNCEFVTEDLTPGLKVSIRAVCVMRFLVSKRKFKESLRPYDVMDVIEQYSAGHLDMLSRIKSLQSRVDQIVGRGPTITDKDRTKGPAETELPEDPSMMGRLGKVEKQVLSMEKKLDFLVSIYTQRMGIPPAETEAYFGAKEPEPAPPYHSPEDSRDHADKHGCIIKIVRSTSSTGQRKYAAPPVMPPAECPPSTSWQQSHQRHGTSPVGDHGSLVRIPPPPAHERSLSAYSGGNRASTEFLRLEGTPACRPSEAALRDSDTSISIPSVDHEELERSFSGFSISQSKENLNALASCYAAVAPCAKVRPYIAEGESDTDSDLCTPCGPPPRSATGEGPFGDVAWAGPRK
# [10] = biological target: Potassium voltage-gated channel subfamily KQT member 1 (Homo sapiens) (UniProt P51787); test: KCNQ1 activators by electrophysiology – IonWorks patch clamp, KCNQ1-CHO cells, orthogonal assay for KCNQ1 potentiator project, confirmation (AID 493184;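 active means current rise at least 3 SD above the untreated control mean in each of two repeat wells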;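 on current potentiation: percent change of the same well's current before compound addition so 0% = no change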); settings: automated patch clamp current, at 10 µM; hits give high values
smiles,measurement,setting,value
Cc1cccc(-[n+]2c(-c3cccc(Br)c3)[nH]c3nc4ccccc4nc32)c1,outcome,[1],inactive
same,outcome,[2],inactive
same,outcome,[3],inactive
same,inhibition,[4],51% (active)
same,outcome,[5],inactive
same,outcome,[6],inactive
c1ccc(C2CNCc3c2ccc2ccccc32)cc1 (stereo not drawn),outcome,[1],inactive
same,outcome,[2],inactive
same,outcome,[3],inactive
same,inhibition,[4],81.5% (active)
same,inhibition,[5],58% (active)
same,outcome,[6],inactive
COc1ccc(C2c3ccc4ccccc4c3Oc3ncn(CCN4CCOCC4)c(=N)c32)cc1 (stereo not drawn),outcome,[7],inactive
same,outcome,[8],inactive
same,outcome,[9],inactive
same,outcome,[10],inactive
COC(=O)C1CCCN1C(=O)COc1ccc(Cl)cc1Br (stereo not drawn),activation,[7],152% (active)
same,outcome,[8],inactive
same,potentiation,[9],158% (active)
same,outcome,[10],inactive
CCCCOC(=S)NC(=O)c1sc2ccccc2c1Cl,activation,[7],448% (active)
same,potentiation,[8],206% (active)
same,potentiation,[9],365% (active)
same,outcome,[10],inactive
Cc1ccccc1OC(=O)n1c(=S)oc2cc(Cl)ccc21,activation,[7],152% (active)
same,outcome,[8],inactive
same,potentiation,[9],157% (active)
same,outcome,[10],inactive
CC(OC(=O)CC1Sc2ccccc2NC1=O)C(=O)NC1CCCC1 (stereo not drawn),outcome,[7],inactive
same,outcome,[8],inactive
same,outcome,[9],inactive
same,outcome,[10],inactive
Cc1ccc(OCC(=O)NNC(=S)NC(=O)c2cccs2)c(C)c1,activation,[7],195% (active)
same,potentiation,[8],76.5% (active)
same,potentiation,[9],238% (active)
same,outcome,[10],inactive
CCCCOc1ccc(C(=O)Oc2ccc(C)nc2)cc1,outcome,[7],inactive
same,outcome,[8],inactive
same,outcome,[9],inactive
same,outcome,[10],inactive
Cc1nc(SC(C)C(=O)c2c(N)n(C)c(=O)n(C)c2=O)c2c(C)c(C)sc2n1 (stereo not drawn),activation,[7],199% (active)
same,potentiation,[8],86% (active)
same,potentiation,[9],256% (active)
same,outcome,[10],inactive
C/C(=N\NC(=O)c1cc2ccccc2cc1O)c1ccccn1,activation,[7],157% (active)
same,potentiation,[8],38.5% (active)
same,potentiation,[9],169% (active)
same,current potentiation,[10],21.5% (active)
COc1ccc(-c2nc(=S)c3ccc4ccccc4c3[nH]2)cc1,activation,[7],207% (active)
same,potentiation,[8],83.5% (active)
same,potentiation,[9],180% (active)
same,outcome,[10],inactive
CC(C)C1Cc2c(sc3[nH]c(=S)n(Cc4ccccc4)c(=O)c23)CO1 (stereo not drawn),activation,[7],404% (active)
same,potentiation,[8],128% (active)
same,potentiation,[9],362% (active)
same,outcome,[10],inactive
Cc1nn2c(NCc3ccccn3)cc(C(C)C)nc2c1-c1ccccc1,outcome,[7],inactive
same,outcome,[8],inactive
same,outcome,[9],inactive
same,outcome,[10],inactive
CCCCCCCC/C=C\CCCCCCCC(=O)O,activation,[7],143% (active)
same,potentiation,[8],51% (active)
same,outcome,[9],inactive
same,outcome,[10],inactive
Cn1c(=O)c2c3c(sc2n2c(SCC(N)=O)nnc12)CC(C(C)(C)C)CC3 (stereo not drawn),outcome,[7],inactive
same,outcome,[8],inactive
same,outcome,[9],inactive
same,outcome,[10],inactive
